About 4,300 (8.3%) of roughly 52,000 compounds were called active. The full list was thinned out, with actives kept by preference. Unmarked numbers belong to inactive results. Rule as the data show it: active = survival mostly below about 52% (no sharp cut-off); inactive = mostly above about 56%.

This assay concerns DeltatarO mutant. The assay is described as follows: growth inhibition of S. aureus wild type versus tarO mutant, primary screen, teichoic acid synthesis inhibitors, RN4220, OD600 (AID 463173). As to conditions: OD600, 18 h, active compounds read low, screened at 18.75 µg/mL (by protocol).
Consider `Cc1[nH]n(-c2ccccc2)c(=O)c1C(c1cc(Cl)ccc1O)c1c(C)[nH]n(-c2ccccc2)c1=O`, for which the survival was 49%.
Then `COc1ccc(-c2cc(C(F)(F)F)nc(SCC(=O)NC(C)c3ccccc3)n2)cc1` (stereo unspecified), with 60%; and `Cc1nc2ccccn2c(=O)c1NC(=O)c1ccccc1Cl`, with 131%; and `Cc1ccc(C(=O)COC(=O)c2cccc(NC(=O)c3ccc(Cl)cc3Cl)c2)cc1`, with 61%.
Then `Cc1oc(-c2cccc(Cl)c2)nc1Cn1c(SCc2ccc(F)cc2)nc2cccnc21`, with 85%; and `CCOCCCn1c(=N)c(S(=O)(=O)c2ccccc2)cc2c(=O)n3cc(C)ccc3nc21`, with 88%.
In the case of `CCN(C(=O)c1cn(CC(C)C)c(=O)c2cc(OC)c(OC)cc12)c1cc(OC)ccc1OC` it was 55%; in that of `CSc1ncc(C(=O)N2CCN(c3cccc(C(F)(F)F)c3)CC2)c(C)n1`, 69%; in that of `COc1cc(NC(=O)c2sc3nc4n(c(=O)c3c2C)CCCCC4)cc(OC)c1OC`, 42% (active).
Regarding `COC(=O)CC(=O)CSc1nc(C)cc(C(F)(F)F)c1C#N`, the survival is 83%.
Then `Cc1cccc(CC(=O)Nc2c(C(=O)Nc3cccc(F)c3)oc3ccccc23)c1`, with 57%; and `Cc1cccc(-c2noc(CSc3nc(-c4ccc(F)cc4)cc(=O)[nH]3)n2)c1`, with 83%; and `CCOc1cc(OCC)cc(C(=O)Nc2cccc(-c3nc4ccccc4[nH]3)c2)c1`, with 36% (active).
In the case of `COc1ccc(C(=O)c2oc3ccccc3c2NC(=O)c2cccc(OC)c2)cc1` it was 58%; in that of `Cc1cc(C)c2nc(NC(=O)c3ccc(S(=O)(=O)N4CCc5ccccc54)cc3)sc2c1`, 83%; in that of `COc1cccc(C(=O)Nc2ccc(-c3nc4ccc(C)cc4s3)cc2)c1OC`, 49%.
In the case of `Cc1cccc(NC(=O)Cn2nc(-c3ccc(Cl)cc3)c3ccccc3c2=O)c1` it was 142%; in that of `CCCCOC(=O)c1ccc(Nc2nnc(-n3nc(C)cc3C)c3ccccc23)cc1`, 98%; in that of `CCOc1ccc(CCNC(=O)CCCc2nnc3n(CCCOC)c(=O)c4sccc4n23)cc1`, 91%.
Consider `COc1cc(NC(=O)CCc2nc3cccnc3n2Cc2cccs2)cc(OC)c1OC`, for which the survival was 78%.
As to `Cc1ccc(Cc2nc3ccccc3nc2SCC(=O)NCc2ccccc2Cl)cc1`, the survival is 120%.
Then `O=C(NCc1cccc(Cl)c1)c1cccn1-c1nnc(N2CCCC2)s1`, with 37% (active).
For `CCCn1c2ccccc2c2cnn(CC(=O)NCCc3ccc(OCC)c(OCC)c3)c(=O)c21`, the survival is 92%.
Consider `COc1ccccc1OCCn1c(COc2cc(C)ccc2C)nc2ccccc21`, for which the survival is 61%.
Consider `CCOc1ccc(NC(=O)CN(c2ccccc2OCC)S(=O)(=O)c2ccccc2)cc1`, for which the survival is 48%.
As for `O=S(=O)(NCCc1nnc2ccc(SCc3cccc(Cl)c3)nn12)c1ccccc1`, the survival is 58%.
In the case of `CCCCNc1ccc(-c2nc(-c3ccccn3)no2)cc1[N+](=O)[O-]` it was 46% (active); in that of `O=C1NC2(CCCCC2)C(=O)N1c1ccc(Cl)cc1`, 109%; in that of `CCCN(C(=O)c1cc2c(Cl)nc3ccccc3c2s1)c1cccc(C)c1`, 31% (active).
For the molecule `COc1ccccc1N1CCN(CC(O)COc2ccc(C)cc2C(C)(C)C)CC1` (stereo unspecified), the survival is 1% (active).
Then `O=C(NC1CCCCC1)c1ccc2c(c1)N(Cc1ccccc1)C(=O)c1ccccc1S2`, with 46% (active).
`Cc1nn(-c2nc(-c3ccc(F)cc3)cc(C(F)(F)F)n2)c(C)c1Br`: the survival is -2% (active).
In the case of `Cc1nc2ccccc2n1CCc1nc2c3ccccc3nc(SCC(=O)Nc3ccc(Br)cc3F)n2n1` it was 98%; in that of `COc1ccccc1NC(=O)C1CCN(c2cnccn2)CC1`, 54% (active); in that of `COc1ccc(CNc2n[nH]c(-c3ccco3)n2)cc1OC`, 62% (active).
In the case of `COc1ccc(-c2nnc(SCC(=O)Nc3cccc(C(F)(F)F)c3)nc2-c2ccc(OC)cc2)cc1` it was 87%.
In the case of `COc1ccccc1C(=O)n1nc(-c2ccco2)nc1NCc1ccc(Cl)cc1` it was 54%; in that of `CCN(C(=O)c1cc2c(=O)oc3ccc(C)cc3c2s1)c1cc(OC)ccc1OC`, 78%.
Take `CCSc1nc2c([nH]c3ccccc32)c(=O)n1CC`: the survival is 68%.
`Cc1noc(NS(=O)(=O)c2ccc(NC(=O)COc3ccccc3Br)cc2)c1C`: the survival was 53%.
For the molecule `Cc1ccc(Cn2c(=O)n(CCCCC(=O)NCCc3ccc(Cl)cc3)c(=O)c3ccccc32)cc1`, the survival is 96%.
On to `C=Cc1ccc(CN2C(=O)N(c3ccc(C)c(C)c3)S(=O)(=O)c3ccccc32)cc1`, for which the survival was 84%.
As for `CCOc1ccc(CCNC(=O)c2csc3c2CCCCC3)cc1`, the survival was 73%.
Consider `Cc1ccc(NC(=O)c2c(C)nn(-c3ccccc3)c2-n2cccc2)c(Cl)c1`, for which the survival is 79%.
In the case of `CCOc1ccc(CCNC(=O)CSCc2nc(-c3cccc(C)c3)oc2C)cc1OCC` it was 82%.
In the case of `COc1ccc(CCNC(=O)c2cn(C)c3ccc(S(=O)(=O)N(C)C)cc3c2=O)cc1OC` it was 84%.
In the case of `CC(=O)c1ccc(N2CCN(c3ncnc4onc(C)c34)CC2)cc1` it was 55%.
Consider `COc1ccccc1CNC(=O)CCc1c(C)nc2c(c(C)nn2-c2ccc(C)c(C)c2)c1C`, for which the survival was 69%.
Then `COc1cccc(C2Nc3ccccc3-c3nnc(SCc4ccccc4)nc3O2)c1OC` (stereo unspecified), with 140%; and `CCc1nc2ccccc2n1CCO`, with 77%.
Then `N#C/C(=C\C1CC=CCC1)c1nc2ccccc2[nH]1` (stereo unspecified), with 86%.
In the case of `Cc1ccc2[nH]c(CSc3nnc(NC(=O)COc4ccccc4)s3)cc(=O)c2c1` it was 82%; in that of `c1ccc(N2CCN(N=C3c4ccccc4-c4ccccc43)CC2)nc1`, 18% (active).
Take `CCC1=C(c2ccc(C)cc2)S(=O)(=O)N=C1N1CCC(C(=O)Nc2ccccc2C(=O)OC)CC1`: the survival was 89%.
Regarding `Cc1cc(O)c(C(=O)c2cnc3c(c2)COc2ccccc2-3)cc1Cl`, the survival was 76%.
In the case of `Cc1ccc(S(=O)(=O)C2(C(=O)Nc3ccc(C(C)C)cc3)CC2)cc1` it was 19% (active).
In the case of `Cc1nn2c(-c3ccco3)ccnc2c1-c1ccc(Cl)cc1`, the survival is 94%.
Then `Cc1ccc(NC(=O)c2nc(S(C)(=O)=O)ncc2N(Cc2ccco2)Cc2ccco2)cc1`, with 44%; and `CC(=O)N1CCC2(CC1)OC(=O)C(C)=C2C(=O)Nc1cccc(Cl)c1C`, with 70%; and `COCCCNC(=O)CS(=O)Cc1nc(-c2cccc(C)c2)oc1C` (stereo unspecified), with 90%.
For `CCOC(=O)N1CCc2c(sc(NCc3ccc(N(CC)CC)cc3)c2C(=O)Nc2cc(OC)ccc2OC)C1`, the survival is 71%.

Source of the values: PubChem BioAssay AID463173 (ICCB-Longwood Screening Facility, Harvard Medical School, 2010).
